“And” between values parts separate entries of the source, which are not always exact repeats. Equal values may be shown once. Inconclusive results are not listed. More than one record can exist for a structure, and the calls need not agree. The source made the active and inactive calls. Unless noted, calls come from the whole dose curve; as a rule, active = well fitted curve in the direction sought with a large enough effect in the repeat runs; inconclusive = weak or mixed curves; inactive = no such curve, though single readings can be large; an effect the other way counts as inactive or inconclusive.

The values that follow come from PubChem BioAssay (Tox21).

For test [1], the target named is Nuclear receptor subfamily 1 group I member 3 (Homo sapiens) (UniProt Q14994). As to the kind of experiment: qHTS assay to identify small molecule antagonists of the constitutive androstane receptor (CAR) signaling pathway (AID 1224838).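 Note: HepG2 cells stably expressing hCAR with CYP2B6 luciferase reporter stimulated by CITCO; nearly all actives have a fitted effect of over 40% in size.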 Note: potency is the fitted concentration of half-maximal effect. The method in brief:
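Read-out: ONE-Glo luciferase luminescence after 30 min at room temperature. HepG2-CYP2B6-hCAR double-stable cells, compounds in 15-point titration plus 50 nM CITCO final, 24 h at 37 C/5% CO2.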

Test [2] shares this target. Briefly: qHTS assay to identify small molecule agonists of the constitutive androstane receptor (CAR) signaling pathway (AID 1224839).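 For activation: HepG2 cells stably carrying human CAR and a CYP2B6 luciferase reporter.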 Note: nearly all actives have a fitted effect of over 15% in size. Note: potency is the fitted concentration of half-maximal effect. The method in brief: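 Cells were plated and incubated 4 hrs, then dosed with compounds at 15 concentrations. PK11195 was added to 0.75 uM final. After 24 hrs at 37 C, luciferase luminescence was measured.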
Background: Quantitative high-throughput screening tests each substance at several concentrations.

Test [3] in a line: qHTS assay to identify small molecule antagonists of the estrogen related receptor signaling pathway with the pleiotropic PPARgamma coactivator (PGC) from Tox21 10K library - cell viability counter screen (AID 1224840; active = well fitted cell-killing curve with a large enough effect in the repeat runs, not every such curve was filed as active; note: nearly all actives have a fitted effect of over 40% in size; note: potency is the fitted concentration of half-maximal effect). A digest of the protocol: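 Fluorescence read-out of CellTiter-Fluor viability reagent, added after cells had been exposed to compound in DMSO for 17.5 h at 37 C; 30 min development at 37 C/5% CO2. Cells: PGC/ERR line, 2,000/well.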

Test [4] can be described thus: qHTS assay to identify small molecule antagonists of the estrogen related receptor signaling pathway with the pleiotropic PPARgamma coactivator (PGC) from Tox21 10K library (AID 1224841; call rule not given here; note: actives are mostly falling curves and most rising ones were filed inactive; nearly all actives have a fitted effect of over 50% in size; note: potency is the fitted concentration of half-maximal effect). The method in brief: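 Luminescence read-out (One-Glo luciferase reagent, 30 min at room temperature) from PGC/ERR cells exposed to DMSO-dissolved test compounds for 18 h at 37 C; cells, 2,000 per well, had been preincubated 6 h before compound transfer.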

In test [5] the target is Thyrotropin receptor (Homo sapiens) (UniProt P16473). As to the kind of experiment: qHTS assay to identify small molecule agonists of the thyroid stimulating hormone receptor (TSHR) signaling pathway (AID 1224843; calls by dose curve; note: nearly all actives have a fitted effect of over 45% in size). A digest of the protocol: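 Compounds are titrated over 15 concentrations, in triplicate, onto TSHR-HEK293 cells seeded at 800/well. Plates sit 30 min at room temperature before cAMP-d2 and anti-cAMP cryptate are added; signal is read after a further hour.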

Test [6] is described as follows: qHTS assay to identify small molecule agonists of the hypoxia (HIF-1) signaling pathway - cell viability counter screen (AID 1224844; calls by dose curve; note: nearly all actives have a fitted effect of over 50% in size; note: potency is the fitted concentration of half-maximal effect). A digest of the protocol: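 CellTiter-Glo luminescence read-out, 30 min RT, taken in the same wells as the beta-lactamase HRE reporter assay; HRE-bla ME-180 cells, 0.5% dialyzed FBS, 17 hr compound treatment at 37C, 5% CO2.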
The nature of test [7]: qHTS assay to identify small molecule agonists of H2AX (AID 1224845; active = well fitted activation curve with a large enough effect in the signal ratio in the repeat runs, not every such curve was filed as active; the % refers to the signal ratio; note: potency is the fitted concentration of half-maximal effect). A digest of the protocol:
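Wild-type CHO-K1 cells plated overnight, then exposed 3 hr at 37C to compounds at 15 concentrations (0.76% DMSO). Lysed, then HTRF anti-pH2AX(S139)-cryptate/anti-H2AX-d2 detection after 24 hr at room temperature; emissions 665 and 620 nm.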

Test [8] is described as follows: qHTS assay to identify small molecule agonists of the hypoxia (HIF-1) signaling pathway (AID 1224846; active = well fitted activation curve with a large enough effect in the signal ratio in the repeat runs, not every such curve was filed as active; the % refers to the signal ratio). A digest of the protocol: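 Beta-lactamase FRET read-out (CCF4-AM substrate) from ME-180 cells carrying an HRE-driven bla reporter, after 17 hrs compound exposure at 37C/5% CO2. Cells were seeded at 2,000 per well in 0.5% dialyzed FBS medium and preincubated 5 hrs.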

Test [9] is described as follows: qHTS assay to identify small molecule agonists of H2AX - cell viability counter screen (AID 1224847; calls by dose curve; note: top concentration of the series differs between compounds; nearly all actives have a fitted effect of over 30% in size). A digest of the protocol: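 Cytotoxicity counter screen in wild-type CHO-K1 cells: a 3 hr compound treatment at 37C across 15 concentrations, followed by CellTiter-Glo luminescence to gauge viable cells.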
Test [10] can be described thus: qHTS assay to identify small molecule antagonists of the estrogen related receptor (ERR) signaling pathway from Tox21 library (AID 1224848). Note: nearly all actives have a fitted effect of over 50% in size. A digest of the protocol:
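First, 2,000 ERR cells per well were plated and held 6 h at 37 C/5% CO2. Next, compounds in DMSO were pinned in and left 18 h at 37 C. Finally, ONE-Glo was added and luminescence read after 30 min at room temperature.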

The nature of test [11]: qHTS assay to identify small molecule agonists of the estrogen related receptor (ERR) signaling pathway from Tox21 library (AID 1224849; calls by dose curve; note: nearly all actives have a fitted effect of over 15% in size). The conditions noted are these: ERR reporter cell line, ONE-Glo luciferase, 18 h. The method in brief: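 Luminescence readout (ONE-Glo, 30 min RT) after 18 h compound exposure at 37 C of NTP-supplied ERR reporter cells; cells were plated 6 h before compound addition by pin tool.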

Test [12] can be described thus: qHTS RealTime-Glo MT Cell Viability Assay in HepG2 cells - 24 hour (AID 1224867). Note: nearly all actives have a fitted effect of over 50% in size. The method in brief:
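Tox21 10K library screened in qHTS format on HepG2 cells carrying RealTime-Glo reagents. Compounds were added after a 5 h preincubation, and the luminescent signal from continuous culture was measured repeatedly during 40 h treatment.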

Test [13] is described as follows: qHTS RealTime-Glo MT Cell Viability Assay in HEK293 cells - 32 hour (AID 1224868). The method in brief: (§1)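 Luminescence generated by NanoLuc from substrate produced by living HEK293 cells served as the viability signal. Each value reflects the reading at its stated time point during continuous 40 h compound exposure at 37 C.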
Test [14] in a line: A CellTox Green Cytotoxicity Assay to monitor cytotoxicity in HEK293 cells - 0 hour (AID 1224869). Note: nearly all actives have a fitted effect of over 50% in size. A digest of the protocol:
(§2)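 Read-out: fluorescence of a cell-impermeant cyanine dye staining DNA of dead cells, proportional to cytotoxicity. HEK293, 600 cells/well with reagent, compound (23 nL DMSO) added after 5 h; reads at 0, 8, 16, 24, 32, 40 h.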

Test [15] in a line: qHTS RealTime-Glo MT Cell Viability Assay in HepG2 cells - 40 hour (AID 1224870). Note: nearly all actives have a fitted effect of over 50% in size. A digest of the protocol:
(§3)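 HepG2 cells mixed with RealTime-Glo MT reagents (NanoLuc plus cell-permeant prosubstrate) were seeded at 600 cells/well, incubated 5 h at 37 C/5% CO2, then pinned with compounds in DMSO; nonlytic luminescence tracked viability during 40 h treatment.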

A short description of test [16]: A CellTox Green Cytotoxicity Assay to monitor cytotoxicity in HEK293 cells - 40 hour (AID 1224871). Note: nearly all actives have a fitted effect of over 45% in size. Note: potency is the fitted concentration of half-maximal effect. A digest of the protocol:
as §2

Test [17] is described as follows: qHTS RealTime-Glo MT Cell Viability Assay in HEK293 cells - 16 hour (AID 1224872). A digest of the protocol: as §1
A short description of test [18]: qHTS RealTime-Glo MT Cell Viability Assay in HepG2 cells - 8 hour (AID 1224873). Note: nearly all actives have a fitted effect of over 55% in size. A digest of the protocol: as §3
Test [19] can be described thus: qHTS assay to identify small molecule agonists of the estrogen related receptor signaling pathway with the pleiotropic PPARgamma coactivator (PGC) from Tox21 10K library (AID 1224842). Note: nearly all actives have a fitted effect of over 15% in size. A digest of the protocol: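 PGC/ERR reporter cells (NTP line) were seeded 2,000 per well, rested 6 h at 37 C/5% CO2, then pin-dosed with compounds in DMSO for 18 h at 37 C; luciferase read by One-Glo luminescence after 30 min at room temperature.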
% is set by controls: 0 for no effect and ±100 for the full control effect.

Sequence of Thyrotropin receptor (Homo sapiens) (P16473 whole entry, looked up): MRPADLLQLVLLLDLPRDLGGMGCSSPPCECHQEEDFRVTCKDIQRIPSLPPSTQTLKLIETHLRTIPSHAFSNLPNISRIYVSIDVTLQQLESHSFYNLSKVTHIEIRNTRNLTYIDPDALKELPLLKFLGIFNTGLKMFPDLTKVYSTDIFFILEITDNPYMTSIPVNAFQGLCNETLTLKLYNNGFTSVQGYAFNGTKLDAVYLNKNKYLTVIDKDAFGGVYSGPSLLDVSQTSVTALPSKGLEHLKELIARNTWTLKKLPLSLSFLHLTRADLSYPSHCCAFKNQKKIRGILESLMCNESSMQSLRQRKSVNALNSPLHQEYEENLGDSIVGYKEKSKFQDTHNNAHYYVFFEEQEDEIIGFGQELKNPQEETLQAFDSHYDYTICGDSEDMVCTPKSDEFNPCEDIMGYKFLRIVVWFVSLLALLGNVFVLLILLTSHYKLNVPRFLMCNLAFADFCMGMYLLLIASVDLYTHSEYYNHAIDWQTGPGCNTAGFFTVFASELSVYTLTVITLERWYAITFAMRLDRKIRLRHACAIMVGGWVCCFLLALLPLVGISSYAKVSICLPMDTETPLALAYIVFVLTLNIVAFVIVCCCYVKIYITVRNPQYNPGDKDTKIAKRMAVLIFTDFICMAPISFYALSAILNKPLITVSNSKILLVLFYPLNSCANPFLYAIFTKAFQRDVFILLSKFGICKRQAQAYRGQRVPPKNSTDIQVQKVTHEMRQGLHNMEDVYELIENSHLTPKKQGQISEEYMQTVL
Sequence of Nuclear receptor subfamily 1 group I member 3 (Homo sapiens) (Q14994 whole entry, looked up): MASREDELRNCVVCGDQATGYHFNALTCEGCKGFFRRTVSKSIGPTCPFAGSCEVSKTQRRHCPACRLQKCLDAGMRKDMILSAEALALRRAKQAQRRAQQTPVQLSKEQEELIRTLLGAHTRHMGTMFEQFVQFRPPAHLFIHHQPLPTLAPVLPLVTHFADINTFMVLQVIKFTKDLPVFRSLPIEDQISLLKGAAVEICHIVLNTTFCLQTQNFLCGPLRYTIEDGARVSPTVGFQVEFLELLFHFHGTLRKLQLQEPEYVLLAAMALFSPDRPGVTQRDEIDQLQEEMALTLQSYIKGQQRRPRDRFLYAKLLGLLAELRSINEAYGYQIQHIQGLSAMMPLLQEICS

Take `CN1C(=O)CN=C(c2ccccc2)c2cc(Cl)ccc21`: the Potency entry in test [1], in [2], in test [3], in test [4], in [5] and in [6] was “inactive” throughout. The Potency result in test [7], in test [9], in test [10], in test [13], in test [14] and in [16] was “inactive” throughout. Moreover, the outcome in test [8], in test [12], in test [15], in [17] and in test [18] was inactive. Further, the activity change, positive = activation was 8.92% (inactive) in test [11] (at 42.5 µM (top of the series)) and -13.2% (inactive) in test [11] (at 92.4 µM (top of the series)).
Regarding `C#CC(C)(C)NC(=O)c1cc(Cl)cc(Cl)c1`, the Potency entry in [1], in test [2], in test [3], in test [5], in test [6] and in [7] was “inactive” each time. Also, the Potency entry in [9], in test [13], in test [14] and in test [16] was “inactive” in each case. The result in test [8], in test [12], in test [15], in [17] and in test [18] was inactive.
For `CN(C)CCO`, the Potency result in [1], in [2], in test [4], in test [5], in test [6] and in [7] was “inactive” each time. The Potency entry in [10], in test [13], in [14] and in test [16] was “inactive” each time. The call in test [19], in test [8], in test [12], in [17] and in test [18] was inactive. The activity change, positive = activation in test [11] (at 92.4 µM (top of the series)) is 0.0173% (inactive) and 5.21% (inactive).
For the compound `COCCl`, the Potency result in [1], in test [2], in [4], in [5], in test [6] and in test [7] was “inactive” in each case. In addition, the Potency entry in test [9], in test [10], in [13], in [14] and in test [16] was “inactive” each time. Further, the outcome in [19], in [8], in [12], in test [15], in test [17] and in test [18] was inactive. The activity change, positive = activation in test [11] (at 42.5 µM (top of the series)) was 1.1% (inactive); in [11] (at 92.4 µM (top of the series)) it was -18.8% (inactive).
Take `O=S(=O)(c1ccc(Cl)cc1)c1cc(Cl)c(Cl)cc1Cl`: the Potency result in test [1], in [3], in [6], in test [7], in test [13] and in test [14] was “inactive” each time. In [16], the Potency entry is “inactive”. In test [2], the Potency was 30.6 µM (active) and 27.3 µM (active). For the same compound, the result in test [8], in [12], in test [15], in [17] and in test [18] was inactive.
For the compound `CCC[N+](=O)[O-]`, the Potency in [1] was 8.48 µM (active) and inactive; in test [3], 37.9 µM (active) and inactive; in [6], 4.81 µM (active) and inactive; in [7] it was 5.56 µM (active) and inactive; in test [16], 38.2 µM (active) and inactive. Also, the Potency result in test [2], in test [5], in [13] and in test [14] was “inactive” throughout. The compound was called inactive in test [8], in test [12], in test [15], in test [17] and in test [18].
Consider `CC(C)NC(=O)N1CC(=O)N(c2cc(Cl)cc(Cl)c2)C1=O`, for which the Potency result in test [1], in test [2], in test [5], in test [6], in test [7] and in test [9] was “inactive” in each case. The Potency result in test [10], in [14] and in [16] was “inactive” throughout. Also, the Potency in test [4] was 30.6 µM (active) and inactive. For the same compound, the call in [19], in test [8], in test [12], in test [15], in test [17] and in test [18] was inactive. Besides, in [11] (at 92.4 µM (top of the series)), the activity change, positive = activation was -27.3% (inactive) and -5.72% (inactive).
